For 9 compounds, growth results are on record in PubChem BioAssay (NCI).

Test systems include SK-MEL-2 melanoma; EKVX NSCLC; SN12C renal; UO-31 renal; TK-10 renal; ACHN renal; CAKI-1 renal; MOLT-4 leukemia; SR leukemia; OVCAR-8 ovarian; OVCAR-5 ovarian; OVCAR-4 ovarian; SK-OV-3 ovarian; IGROV1 ovarian; OVCAR-3 ovarian; HS 578T breast; NCI/ADR-RES ovarian.
Experiment in all cases: NCI-60 one-dose screen, 48 h (100 = growth as untreated, 0 = no growth, -100 = all killed)
What all share (conditions): 10 µM

Compounds without any hit were thinned out: in the full panel of roughly 83,000, 20% have a hit.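 Cells were grown in 96-well plates and exposed to the test compound at a single concentration for 48 hours; results are reported as percent growth, with values below 10 considered active.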 Values without a mark were called inactive. Active and inactive are the calls of the source.

On to `CCOC(=O)c1sc2ncnc(Nc3ccc4c(cnn4C(=O)Nc4ccccc4)c3)c2c1C`, for which the growth in the experiment with SK-MEL-2 melanoma was 85%; with EKVX NSCLC, 84.3%; with SN12C renal, 61.3%; with UO-31 renal it was 87.6%; in the experiment on TK-10 renal it was 78.6%; in the experiment on ACHN renal, 87.6%. Moreover, the growth in the experiment on CAKI-1 renal was 83.9%; in the experiment with MOLT-4 leukemia, 91%; with SR leukemia it was 27.9%; in the experiment with OVCAR-8 ovarian, 51.7%; in the experiment with OVCAR-5 ovarian, 98.9%; in the experiment with OVCAR-4 ovarian, -1.84% (active). The growth is 73.2% in the experiment with SK-OV-3 ovarian; 87.1% with IGROV1 ovarian; 67.8% with OVCAR-3 ovarian; 41.6% with HS 578T breast; 49.2% with NCI/ADR-RES ovarian.

On to `O=C(Nc1ccccc1)Nc1ncnc2c1ncn2-c1ccccc1`, for which the growth is 104% in the experiment on SK-MEL-2 melanoma; 78.5% in the experiment with EKVX NSCLC; 83.3% in the experiment on SN12C renal; 69.4% in the experiment on UO-31 renal; 75.2% in the experiment on TK-10 renal; 22.2% with ACHN renal. Also, the growth with CAKI-1 renal was 82.5%; in the experiment with MOLT-4 leukemia it was 94.1%; with SR leukemia, 70.8%; in the experiment with OVCAR-8 ovarian it was 55.3%; in the experiment on OVCAR-5 ovarian it was 83.2%; with OVCAR-4 ovarian it was -3.77% (active). For the same compound, the growth is 44.3% with SK-OV-3 ovarian; 78.5% in the experiment with IGROV1 ovarian; 73.7% in the experiment on OVCAR-3 ovarian; 50.1% in the experiment on HS 578T breast; 66.1% in the experiment on NCI/ADR-RES ovarian.

With `COc1cc2c3c(n([C@@H]4CCOC4)c(=O)c2cc1OC)-c1cc2c(cc1C3=O)OCO2`, the growth with SK-MEL-2 melanoma is 94%; in the experiment on EKVX NSCLC, 64.2%; with SN12C renal, 18.3%; in the experiment with UO-31 renal, 5.77% (active); in the experiment with TK-10 renal, 99.7%; with ACHN renal it was 0.739% (active). For the same compound, the growth in the experiment on CAKI-1 renal is 23.2%; with MOLT-4 leukemia, 20.4%; in the experiment with SR leukemia it was 15.1%; with OVCAR-8 ovarian it was 36.7%; with OVCAR-5 ovarian, 77%; in the experiment with OVCAR-4 ovarian, 72.2%. The growth with SK-OV-3 ovarian is 24.7%; with IGROV1 ovarian, 67.8%; in the experiment on OVCAR-3 ovarian, 52.3%; with HS 578T breast it was 109%; with NCI/ADR-RES ovarian it was 30.1%.

With `C=C/C(C)=C/C[C@]1(C)[C@H](C)[C@@H](OC(=O)CCC)[C@H](O)[C@@]23C(=C[C@H](OC)C[C@@H]12)[C@@H](OC(=O)CCC)O[C@H]3OC(C)=O`, the growth in the experiment on SK-MEL-2 melanoma was -70.5% (active); in the experiment with EKVX NSCLC, -33.7% (active); in the experiment on SN12C renal, -51.9% (active); with UO-31 renal, -90.7% (active); with TK-10 renal it was -95.1% (active); with ACHN renal it was -94.4% (active). Besides, the growth with CAKI-1 renal is 0.0055% (active); in the experiment on MOLT-4 leukemia, -12.8% (active); in the experiment with SR leukemia, -20.2% (active); in the experiment on OVCAR-8 ovarian, -60.4% (active); in the experiment with OVCAR-5 ovarian, -41.3% (active); in the experiment on OVCAR-4 ovarian, -2.11% (active). Also, the growth was -89.7% (active) in the experiment with SK-OV-3 ovarian; -9.72% (active) in the experiment on IGROV1 ovarian; -86.5% (active) with OVCAR-3 ovarian; -31.5% (active) in the experiment on HS 578T breast; -20.4% (active) in the experiment on NCI/ADR-RES ovarian.

As to `Cc1c2cnccc2c(C)c2c1c1cc(O)ccc1n2C(C)C`, the growth in the experiment on SK-MEL-2 melanoma is -14.4% (active); in the experiment on EKVX NSCLC, 9.67% (active); in the experiment on SN12C renal, -6.79% (active); in the experiment with UO-31 renal it was -3.92% (active); in the experiment on TK-10 renal, 56.2%; in the experiment with ACHN renal, -1.61% (active). Moreover, the growth was 15.6% in the experiment on CAKI-1 renal; -4.53% (active) in the experiment on MOLT-4 leukemia; -17.1% (active) in the experiment with SR leukemia; 7.98% (active) with OVCAR-8 ovarian; 69.2% with OVCAR-5 ovarian; 25% in the experiment on OVCAR-4 ovarian. Moreover, the growth with SK-OV-3 ovarian is -15.7% (active); with IGROV1 ovarian, 7.7% (active); with OVCAR-3 ovarian, 21.5%; in the experiment with HS 578T breast, 3.64% (active); with NCI/ADR-RES ovarian, 1.26% (active).

Turning to `COc1cc2nc(SCC(=O)Nc3cc(OC)c(OC)c(OC)c3)n(Cc3ccccc3)c(=O)c2cc1OC`, the growth is 45.4% with SK-MEL-2 melanoma; 75.5% with EKVX NSCLC; 69.1% in the experiment with SN12C renal; 48.9% with UO-31 renal; -12.5% (active) in the experiment with TK-10 renal; 66.1% in the experiment on ACHN renal. For the same compound, the growth is 84.8% with CAKI-1 renal; -4.94% (active) with OVCAR-8 ovarian; 93.7% in the experiment with OVCAR-5 ovarian; 48.1% with OVCAR-4 ovarian; 47.4% in the experiment on SK-OV-3 ovarian; 75.5% in the experiment with IGROV1 ovarian. Also, the figures for the growth with OVCAR-3 ovarian and in the experiment with HS 578T breast were 69.7% and 24.9%, respectively.

On to `CCn1cc(CNc2ccc(C(=O)Nc3ccc4ccccc4c3)cc2)c(C)n1`, for which the growth with SK-MEL-2 melanoma is 61%; with EKVX NSCLC it was 36.5%; with SN12C renal it was 85.7%; with UO-31 renal it was 47.1%; in the experiment with TK-10 renal it was 1.78% (active); in the experiment on ACHN renal, 69.5%. Besides, the growth in the experiment on CAKI-1 renal was 53.6%; with MOLT-4 leukemia it was 15.5%; with SR leukemia it was 46.2%; in the experiment with OVCAR-8 ovarian, 45%; with OVCAR-5 ovarian it was 94.4%; in the experiment with OVCAR-4 ovarian, 20.8%. For the same compound, the growth in the experiment with SK-OV-3 ovarian was 11.8%; in the experiment with IGROV1 ovarian it was 68%; in the experiment on OVCAR-3 ovarian it was 55.9%; in the experiment on HS 578T breast, 105%; in the experiment on NCI/ADR-RES ovarian, 23.3%.

`O=C1c2c(c3c4ccccc4n(CCCCCCN4CCOCC4)c3c3[nH]c4ccccc4c23)C(=O)N1O`: the growth with SK-MEL-2 melanoma is 110%; with EKVX NSCLC it was 82.4%; in the experiment with SN12C renal, 75.8%; in the experiment with UO-31 renal it was 9.13% (active); in the experiment with TK-10 renal, 111%; with ACHN renal it was 92.6%. The growth is 96.7% with CAKI-1 renal; 66.3% in the experiment with MOLT-4 leukemia; -26.2% (active) in the experiment on SR leukemia; 3.72% (active) in the experiment with OVCAR-8 ovarian; 127% with OVCAR-5 ovarian; 103% in the experiment with OVCAR-4 ovarian. Also, the growth in the experiment with SK-OV-3 ovarian is 93%; with OVCAR-3 ovarian, 88.7%; in the experiment with HS 578T breast it was 106%; in the experiment with NCI/ADR-RES ovarian, 43.9%.

As for `COc1cc2c3c(n(C4CCN(C)CC4)c(=O)c2cc1OC)-c1cc2c(cc1C3=O)OCO2`, the growth with SK-MEL-2 melanoma was 80.8%; in the experiment with EKVX NSCLC it was 69.4%; with SN12C renal, 43.4%; in the experiment on UO-31 renal, 52.4%; in the experiment with TK-10 renal, 86.9%; in the experiment with ACHN renal, 57.2%. The growth is 75.6% with CAKI-1 renal; 29.5% with MOLT-4 leukemia; 7.92% (active) with SR leukemia; 19.4% in the experiment on OVCAR-8 ovarian; 138% with OVCAR-5 ovarian; 84.9% in the experiment with OVCAR-4 ovarian. Besides, the growth with SK-OV-3 ovarian is 48.7%; in the experiment on IGROV1 ovarian it was 66.9%; with OVCAR-3 ovarian it was -72% (active); with HS 578T breast, 109%; in the experiment on NCI/ADR-RES ovarian, 64%.
